From PubChem BioAssay (NCI)
This is part of a sample that, as a whole, favours compounds with a hit. Of some 79,000 tested, about 15% had one in any assay. A number with no mark means an inactive call. Active and inactive are the calls of the source. Rule as the data show it: active = growth inhibition above about 70%; inactive = the rest.

Assays:
[1] = NCI Yeast Anticancer Drug Screen. Data for the rad50 strain (AID 155);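 also: 0% = growth of vehicle-only cultures of the same strain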; conditions: S. cerevisiae rad50 strain growth inhibition, active compounds read high
In short: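 Growth of the mutant yeast was measured after compound exposure and referenced to vehicle-treated cultures.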

[2] = NCI Yeast Anticancer Drug Screen. Data for the mec2-1 strain (AID 157); conditions: S. cerevisiae mec2-1 strain, active compounds read high
In short: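 Compounds were applied to mec2-1 yeast cells. Their growth was then compared with that of vehicle-treated cultures to give growth inhibition.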

[3] = NCI Yeast Anticancer Drug Screen. Data for the sgs1 mgt1 strain (AID 161);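 also: 0% = growth of cultures given vehicle only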; conditions: S. cerevisiae sgs1 mgt1 strain, active compounds read high
In short: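 Yeast cells carrying a defined DNA-repair defect were exposed to test compounds. Growth inhibition was measured relative to vehicle-treated controls.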

[4] = NCI Yeast Anticancer Drug Screen. Data for the cln2 rad14 strain (AID 165);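 also: 0% = growth equal to vehicle treated cultures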; conditions: S. cerevisiae cln2 rad14 strain, active compounds read high
In short: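 Strain: cln2 rad14 yeast, altered in cell cycle control and DNA damage repair. Read-out: growth inhibition vs vehicle.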

[5] = NCI Yeast Anticancer Drug Screen. Data for the bub3 strain (AID 167); conditions: S. cerevisiae bub3 mutant strain, active compounds read high
In short: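 Whole-cell yeast assay. The mutant strain was incubated with compounds, and growth inhibition was determined by comparison with vehicle-treated cells.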

[6] = NCI Yeast Anticancer Drug Screen. Data for the mlh1 rad18 strain (AID 175); conditions: S. cerevisiae mlh1 rad18 strain growth inhibition, active compounds read high
In short: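 A repair-deficient yeast strain is exposed to test compound, and growth is scored relative to vehicle-treated controls.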

[7] = at 5.0 µM (retest, dose inferred, filed as 0.5)
[8] = at 50.0 µM (retest, dose inferred, filed as 5.0)

| SMILES | growth inhibition [1, 7] | growth inhibition [1, 8] | growth inhibition ([1]; at 50.0 µM) | growth inhibition [2, 7] | growth inhibition [2, 8] | growth inhibition ([2]; at 50.0 µM) | growth inhibition [3, 7] | growth inhibition [3, 8] | growth inhibition ([3]; at 50.0 µM) | growth inhibition [4, 7] | growth inhibition [4, 8] | growth inhibition ([4]; at 50.0 µM) | growth inhibition [5, 7] | growth inhibition [5, 8] | growth inhibition ([5]; at 50.0 µM) | growth inhibition [6, 7] | growth inhibition [6, 8] | growth inhibition ([6]; at 50.0 µM) |
| --- | --- | --- | --- | --- | --- | --- | --- | --- | --- | --- | --- | --- | --- | --- | --- | --- | --- | --- |
| C=CCN1CCC(OC(=O)C(O)(C#CC)C2CCCC2)CC1 (configuration not stated) | 40% | 72% (active) | 68.9% | 31% | 62% | 50.9% | 40% | 71% (active) | 71.9% (active) | 35% | 76% (active) | 58.6% | 21% | 78% (active) | 61.8% | 17% | 66% | 64% |
| O=C(CNCc1ccccc1)c1ccc(Cl)cc1 | -3% | -6% | 11.6% | -2% | 6% | 1.45% | -3% | 17% | 8.4% | -1% | -22% | 24.6% | -2% | 35% | -7.85% | -4% | 14% | 14.5% |
| Clc1c2ccccc2cc2cccnc12 | 17% | 90% (active) | 50.2% | 7% | 26% | 54.6% | 6% | 81% (active) | 48.8% | 3% | 40% | 36% | 3% | 71% (active) | 76% (active) | 17% | 86% (active) | 67.2% |
| CCN(CC)CCOc1ccc(C(O)(Cc2ccc(Cl)cc2)c2ccccc2)cc1 (configuration not stated) | 39% | 90% (active) | 90.9% (active) | 35% | 87% (active) | 83.8% (active) | 58% | 95% (active) | 97.5% (active) | 56% | 93% (active) | 98.3% (active) | 57% | 89% (active) | 81.2% (active) | 51% | 89% (active) | 97.2% (active) |
| O=C(NCCc1c(-c2ccccc2)[nH]c2ccccc12)C(F)(F)C(F)(F)F | 21% | 21% | 86.5% (active) | 1% | 1% | 91% (active) | 33% | 33% | 84.8% (active) | 4% | 4% | 81.6% (active) | 5% | 5% | 79% (active) | 23% | 23% | 30.1% |
| CCC(C)N(C(=O)c1ccccc1)c1ccccc1 (configuration not stated) | -1% | -2% | 2.8% | 1% | -1% | 6.15% | 2% | -3% | -7.35% | 0% | 3% | 39.8% | -3% | -1% | -4.45% | -3% | 2% | -3.65% |
| Clc1ccc2c(NC3CCC(N4CCCCC4)CC3)ccnc2c1 (configuration not stated) | 99% (active) | 97% (active) | -13.2% | 90% (active) | 97% (active) | -25.6% | 93% (active) | 98% (active) | -24.1% | 76% (active) | 97% (active) | 27.1% | 94% (active) | 97% (active) | -79.4% | 98% (active) | 97% (active) | -16% |
| Cc1cc(C(=O)CBr)c(CN2C(=O)c3ccccc3C2=O)c(=O)n1C | 17% | 98% (active) | 63.3% | 49% | 99% (active) | 12.3% | 25% | 99% (active) | 74.3% (active) | 11% | 98% (active) | 2% | 18% | 98% (active) | 31.2% | 64% | 99% (active) | 38% |
| CC(NC(=O)OC(C)(C)C)C(=O)NC(Cc1ccccc1)C(=O)NCC(=O)Oc1c(Cl)c(Cl)c(Cl)c(Cl)c1Cl (configuration not stated) | 30% | 66% | 65.4% | 27% | 45% | 71.5% (active) | 41% | 72% (active) | 77% (active) | 27% | 55% | 46.5% | 35% | 61% | 56.5% | 68% | 79% (active) | 73.4% (active) |
